Data as given in the supplement of paper PMC7156485.
“And” between values parts separate entries of the source, which are not always exact repeats. Identical values can stand only once. ± gives the standard deviation of the averaged measurements.

What was measured:
Conditions in all cases: concentration: 10 µM; 24 h
HCC1569 [1] = assay: cell number relative to DMSO (% of DMSO); higher = more cells (less growth inhibition / toxicity)
Procedure, shortened: (§1)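 After 24 h at 37 °C with compounds at 10 µM, in triplicate, HCC1569 and TDF cells were fixed with 3.7% formaldehyde. Immunostaining used a rabbit anti-H1.0 antibody and an AlexaFluor 647 secondary, with DAPI, and six fields per well were imaged at ×10. H1.0 nuclear intensity or cell number is presented as percent of the plate control, from the median of replicates, with HCC1569 values smoothed for positional effects.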

TDF [2] = assay: as above
Procedure, shortened: as §1

TDF [3] = assay: H1.0 immunofluorescence intensity relative to DMSO (% of DMSO); higher = stronger H1.0 induction, active = 120 or more
Procedure, shortened: as §1

HCC1569 [4] = assay: H1.0 immunofluorescence intensity relative to DMSO (% of DMSO); higher = stronger H1.0 induction, active = 140 or more
Procedure, shortened: as §1
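Throughout, for H1.0 immunofluorescence intensity relative to DMSO: TDF is a line of transformed human dermal fibroblasts of mesenchymal origin.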
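Throughout, for cell number relative to DMSO: TDF denotes transformed human dermal fibroblasts of mesenchymal origin.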

SMILES	cell number (HCC1569 [1])	cell number (TDF [2])	H1.0 immunofluorescence intensity (TDF [3])	H1.0 immunofluorescence intensity (HCC1569 [4])
Cl.Clc1ccc(Cn2c(CN3CCCC3)nc3ccccc32)cc1 [Clemizole hydrochloride]	99	112	93.5 (inactive)	90.7 (inactive)
Oc1cc(O)cc(/C=C/c2ccc(Br)cc2)c1 [5-[(E)-2-(4-bromophenyl)ethenyl]-1,3-benzenediol]	93.1	98.8	95.4 (inactive)	127 (inactive)
NC(N)=NCc1cccc(I)c1 [N-(3-iodobenzyl)guanidine]	108	97.3	104 (inactive)	105 (inactive)
CCCCCCCCCCCCCCCCOCC(COP(=O)([O-])OCC[N+](C)(C)C)OC (configuration not stated) [1-Hexadecyl-2-methylglycero-3 PC]	101	95.4	104 (inactive)	102 (inactive)
CSc1ccc(/C=C2/C(C)=C(CC(=O)O)c3cc(F)ccc32)cc1	103	105	99.8 (inactive)	102 (inactive)
CCc1c(CC(N)=O)c2cc(OCCCP(=O)(O)O)ccc2n1Cc1ccccc1	101	104	96 (inactive)	101 (inactive)
CC(C)(C#N)c1cc(Cn2cncn2)cc(C(C)(C)C#N)c1 [Anastrozole]	102	101	99.4 (inactive)	102 (inactive)
NCCCCCCCCCCN [1,10-Diaminodecane]	101	98.7	89.4 (inactive)	88.5 (inactive)
CCN(CC)CCOC(=O)c1cc(Cl)c(N)cc1OC.Cl [SDZ-205,557 hydrochloride]	105	98.8	85.4 (inactive)	86.8 (inactive)
CC(=O)N1CCN(c2ccc(OCC3COC(Cn4ccnc4)(c4ccc(Cl)cc4Cl)O3)cc2)CC1 (configuration not stated) [Ketoconazole]	85.7 ± 11	97.3 ± 15	101 (inactive)	118 (inactive)
CCCCCC=CCC=CC=CC=CC(SCC(N)C(=O)NCC(=O)O)C(O)CCCC(=O)O (configuration not stated) [Leukotriene D4]	106	99.8	92.1 (inactive)	97.3 (inactive)
O=C(CCl)c1c[nH]c2ccccc12 [2-chloro-1-(1H-indol-3-yl)ethanone]	63.6	55	125 (active)	150 (active)
CC12C=CC(=O)C=C1CCC1C2=CCC2(C)C(C(=O)CN3CCN(c4cc(N5CCCC5)nc(N5CCCC5)n4)CC3)CCC12.O=C(O)C=CC(=O)O (configuration not stated)	91.7 and 96.8	93.4 and 95.2	95.3 (inactive) and 98.1 (inactive)	98 (inactive) and 96.5 (inactive)
CCCNC1CCc2nc(N)sc2C1 (configuration not stated) [Pramipexole]	101	97.5	94.4 (inactive)	107 (inactive)
CCC(Sc1nnc2c(n1)[nH]c1ccccc12)C(=O)N1c2ccccc2Sc2ccccc21 (configuration not stated)	96.4	96.3	103 (inactive)	700 (active)
CCCCS(=N)(=O)CCC(N)C(=O)O (racemic) [DL-Buthionine-[S,R]-sulfoximine]	102	102	97.8 (inactive)	99.9 (inactive)
CCc1nn(CCCN2CCN(c3cccc(Cl)c3)CC2)c(=O)n1CCOc1ccccc1 [Nefazodone]	98.9	100	95.5 (inactive)	110 (inactive)
CCCC1CC(C(=O)NC(C(C)O)C2OC(SC)C(O)C(O)C2O)N(C)C1 (configuration not stated) [Lincomycin]	103 ± 1.5	113 ± 2.2	93.1 (inactive)	93 (inactive)
C[N+](C)(C)CC=O.[Cl-] [Betaine aldehyde chloride]	104	115	94.6 (inactive)	83.1 (inactive)
CCCCCCCCCCCCCCCC(O)C(CO)NC(C)=O (configuration not stated) [C2 Dihydroceramide]	104	114	99.1 (inactive)	97 (inactive)
O=C(O)c1cc(=O)cc(C(=O)O)[nH]1 [Chelidamic acid]	98.8	109	90 (inactive)	96.3 (inactive)
CC(C)C(CO)Nc1nc(Nc2cccc(Cl)c2)c2ncn(C(C)C)c2n1 (configuration not stated) [Purvalanol A]	68.8 ± 4.3	61.8 ± 9.4	98.3 (inactive)	129 (inactive)
CCOC(=O)C=Cc1ccc(O)c(OC)c1 [Ferulic acid ethylester]	98.3	95.4	90.2 (inactive)	93.6 (inactive)
